Assay results taken from PubChem BioAssay (NCI).
About 83,000 compounds went through this panel and 20% of them were active in at least one assay; those are over-represented in the sample as a whole.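 Interpretation: 100, growth as untreated; towards 0, rising growth inhibition; 0, no net growth; 0 to -100, cell death. Compounds scoring below 10 were considered active.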 Calls of active or inactive are those of the source.

system: MDA-MB-435 melanoma; experiment: NCI-60 one-dose screen, 48 h (100 = growth as untreated, 0 = no growth, -100 = all killed); conditions: 10 µM unless noted

**Q.** How did the growth turn out when COC(=O)[C@@H](NC(=O)[C@@H](OC)[C@@H]1Cc2cc3cc(OC4CC(OC5CC(O)C(O)C(C)O5)C(O)C(C)O4)c(C)c(O)c3c(O)c2C(=O)[C@H]1OC1CC(OC2CC(OC3CC(C)(O)C(O)C(C)O3)C(O)C(C)O2)C(O)C(C)O1)C(C)C (some centres undefined) was run?
**A.** Its growth is 18.9% (inactive).

**Q.** With Nc1c2c(c(O)c3c1=C(CO)C=N3)=NCCS2=O (centres undefined) as the compound, how does the growth read?
**A.** The growth was -82.7% (active).

**Q.** C=CC[n+]1c(/C=C2\Sc3ccccc3N2C)sc(-c2ccccc2)c1-c1ccccc1 was tested. Which growth did it give?
**A.** The growth was 5.39% (active).

**Q.** CC1(C=O)NC(=O)NC1=O (centres undefined) was tested. Which growth did it give?
**A.** The growth was 111% (inactive).

**Q.** How did the growth turn out when COc1cc2c3c(c1)nc(C)n3CCC2 was run?
**A.** Its growth is 100% (inactive).

**Q.** For COc1cc2c(Oc3ccc4[nH]c(C)cc4c3F)ncnc2cc1OCCCN1CCCC1, which growth is on record?
**A.** Its growth is 99.6% (inactive).

**Q.** How did the growth turn out when CCc1nc2cc(/C=C/C(=O)NO)c(F)cc2c(=O)n1CCc1ccccc1 was run?
**A.** Its growth is 18.2% (inactive).

**Q.** For CCc1cc2c(c3ccc(C(=O)CBr)cc13)CCCC2, which growth is on record?
**A.** Its growth is 107% (inactive).

**Q.** How did the growth turn out when COc1cc(F)c(F)c(Nc2ccc(I)cc2F)c1NS(=O)(=O)C1(C[C@H](O)CO)CC1 was run?
**A.** The growth was 24.3% (inactive).

**Q.** Which growth does the source give for C=CC(=O)Nc1cc2c(Nc3ccc(F)c(Cl)c3)ncnc2cc1C#CC(C)(C)N1CCN(C)CC1 here?
**A.** The growth was -98.1% (active).

**Q.** For CN1CC[C@H](c2c(O)cc(O)c3c(=O)cc(-c4ccccc4Cl)oc23)[C@H](O)C1, which growth is on record?
**A.** The growth was -73.3% (active).

**Q.** With COc1cc2ncnc(Nc3ccc(F)c(Cl)c3)c2cc1NC(=O)/C=C/CN1CCCCC1 as the compound, how does the growth read?
**A.** The growth was -95.3% (active).

**Q.** Which growth does the source give for O=C(c1ccccc1)C(c1ccccc1)N1CCOCC1 (centres undefined) here?
**A.** The growth was 109% (inactive).

**Q.** With COc1ccc(CCCc2c3[n+](cc4c(OC)c(OC)ccc24)CCc2cc4c(cc2-3)OCO4)cc1 as the compound, how does the growth read?
**A.** The growth was 39.7% (inactive).

**Q.** How did the growth turn out when CCn1c(-c2nonc2N)nc2c(C#CC(C)(C)O)ncc(OC[C@H]3CCCNC3)c21 was run?
**A.** The growth was 75.3% (inactive).

**Q.** With COc1ccc(C2CC(=O)c3c(O)c(OC)c(OC)c(OC)c3O2)cc1O (centres undefined) as the compound, how does the growth read?
**A.** Its growth is -46.9% (active).

**Q.** With NC1(c2ccc(-c3nc4ccn5c(=O)[nH]nc5c4cc3-c3ccccc3)cc2)CCC1 as the compound, how does the growth read?
**A.** Its growth is 27% (inactive).

**Q.** Which growth does the source give for CCc1nc(C(N)=O)c(Nc2ccc(N3CCC(N4CCN(C)CC4)CC3)c(OC)c2)nc1NC1CCOCC1 here?
**A.** The growth was 52.3% (inactive).

**Q.** With CC(C)(C)c1ccc(Cn2cc(CSc3nc4ccccc4s3)nn2)cc1 as the compound, how does the growth read?
**A.** The growth was 106% (inactive).

**Q.** For COCC(=O)NC/C=C/c1ccc2ncnc(Nc3ccc(Oc4ccc(C)nc4)c(C)c3)c2c1, which growth is on record?
**A.** Its growth is 32.9% (inactive).

**Q.** With COc1ccc(-n2c(=O)c3ccccc3n(Cc3ccc(C(=O)NO)cc3)c2=O)cc1 as the compound, how does the growth read?
**A.** Its growth is -84.2% (active).

**Q.** Which growth does the source give for CC(=O)C(C(C)=O)C(c1ccccc1)C(C(C)=O)C(C)=O here?
**A.** The growth was 104% (inactive).

**Q.** How did the growth turn out when Cc1cc2c(F)c(Oc3ncnn4cc(OC[C@@H](C)OC(=O)[C@H](C)N)c(C)c34)ccc2[nH]1 was run?
**A.** The growth was 28.6% (inactive).

**Q.** With O=C(Cn1cncn1)Nc1ccc(-c2nc3ccccc3s2)cc1 as the compound, how does the growth read?
**A.** Its growth is 105% (inactive).

**Q.** COc1ccc(-c2cc3c(C)nc(N)nc3n(C3CCC(OCCO)CC3)c2=O)cn1 (centres undefined) was tested. Which growth did it give?
**A.** Its growth is -18.5% (active).

**Q.** Which growth does the source give for COc1cc(OC)c(/C=C/S(=O)(=O)Cc2ccc(OC)c(NCC(=O)O)c2)c(OC)c1 here?
**A.** The growth was -30.5% (active).

**Q.** C=CC(=O)N(C)[C@H]1C[C@H]2OC(C)(C1OC)n1c3ccccc3c3c4c(c5c6ccccc6n2c5c31)C(=O)NC4 (some centres undefined) was tested. Which growth did it give?
**A.** Its growth is 6.02% (active).

**Q.** How did the growth turn out when O=C1C=CC2(NN=C(c3ccccc3)N2c2cccc(Cl)c2)c2cccc(O)c21 (centres undefined) was run?
**A.** Its growth is -91.9% (active).

**Q.** For COC(=O)[C@@H](OC)[C@@H]1Cc2cc3cc(OC4CC(OC5CC(O)C(O)C(C)O5)C(O)C(C)O4)c(C)c(O)c3c(O)c2C(=O)[C@H]1OC1CC(OC2CC(OC3CC(C)(O)C(O)C(C)O3)C(O)C(C)O2)C(O)C(C)O1 (some centres undefined), which growth is on record?
**A.** Its growth is -62.4% (active).

**Q.** With O=C(O)c1ccc(Nc2ncc3c(n2)-c2ccc(Cl)cc2C(c2c(F)cccc2F)=NC3)cc1 as the compound, how does the growth read?
**A.** The growth was 70.7% (inactive).

**Q.** With CC(C)Nc1cc(-c2c[nH]c(C(=O)N[C@H](CO)c3cccc(Cl)c3)c2)c(Cl)cn1 as the compound, how does the growth read?
**A.** Its growth is 21.7% (inactive).

**Q.** How did the growth turn out when CCN(CC)CCNC(=O)c1c(C)[nH]c(/C=C2\C(=O)Nc3ccc(F)cc32)c1C was run?
**A.** Its growth is 3.92% (active).

**Q.** For COc1cccc2cc(-c3nc(C4CCC(C(=O)O)CC4)n4ncnc(N)c34)[nH]c12 (centres undefined), which growth is on record?
**A.** The growth was -8.42% (active).

**Q.** How did the growth turn out when O=C(c1ccc(/C=C/c2n[nH]c3ccccc23)cc1)N1CCNCC1 was run?
**A.** Its growth is 38.7% (inactive).

**Q.** For COc1cc(-c2nc(C(=O)NCC(=O)O)nn2-c2ccc(Cl)cc2)cc(OC)c1OC, which growth is on record?
**A.** The growth was 108% (inactive).

**Q.** Which growth does the source give for CC1CCC(n2cnc3c(Cl)ncnc32)O1 (centres undefined) here?
**A.** Its growth is 99.6% (inactive).

**Q.** For N#Cc1cc2[nH]c3ccc(OC(F)(F)F)cc3c2oc1=O, which growth is on record?
**A.** Its growth is 12.7% (inactive).

**Q.** For COc1ccc(-c2cnc(-c3ccc(Cl)cc3)[nH]2)cc1OC, which growth is on record?
**A.** The growth was 128% (inactive).

**Q.** With COc1ccc2c(CCCCC(c3ccccc3)c3ccccc3)c3[n+](cc2c1OC)CCc1cc2c(cc1-3)OCO2 as the compound, how does the growth read?
**A.** The growth was -91.8% (active).
